aDG glyco act: activators of alpha-DG glycosylation, primary screen, uHTS, Pro5-aDG cells, AlphaScreen; alpha-DG glycosylation AlphaScreen (IIH6); 0% Pro5, 100% B10-LARGE cell signal; activation, % at 10 µM; hit rate 0.22% among 360,000; AID 624168, 2012;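 active = activation of at least 8% versus controls, or a plate z-score of at least 8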;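 note: Pro5 are CHO cells carrying HIG-tagged alpha-DG that lacks glycosylation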
ADAM17 inh: ADAM17 inhibitors, primary screen, biochemical, QFRET. AID 720648, 2013. Disintegrin and metalloproteinase domain-containing protein 17 (Homo sapiens), P78536. recombinant ADAM17, EDANS/DABCYL FRET peptide cleavage. inhibition, % at 6.95 µM. hit rate 0.83% among 370,000;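 active = inhibition above the mean of compounds lying between control limits plus 3 SD, set per campaign, cut at about 8.5% in these data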
Target sequence (P78536 215-824 limits assumed): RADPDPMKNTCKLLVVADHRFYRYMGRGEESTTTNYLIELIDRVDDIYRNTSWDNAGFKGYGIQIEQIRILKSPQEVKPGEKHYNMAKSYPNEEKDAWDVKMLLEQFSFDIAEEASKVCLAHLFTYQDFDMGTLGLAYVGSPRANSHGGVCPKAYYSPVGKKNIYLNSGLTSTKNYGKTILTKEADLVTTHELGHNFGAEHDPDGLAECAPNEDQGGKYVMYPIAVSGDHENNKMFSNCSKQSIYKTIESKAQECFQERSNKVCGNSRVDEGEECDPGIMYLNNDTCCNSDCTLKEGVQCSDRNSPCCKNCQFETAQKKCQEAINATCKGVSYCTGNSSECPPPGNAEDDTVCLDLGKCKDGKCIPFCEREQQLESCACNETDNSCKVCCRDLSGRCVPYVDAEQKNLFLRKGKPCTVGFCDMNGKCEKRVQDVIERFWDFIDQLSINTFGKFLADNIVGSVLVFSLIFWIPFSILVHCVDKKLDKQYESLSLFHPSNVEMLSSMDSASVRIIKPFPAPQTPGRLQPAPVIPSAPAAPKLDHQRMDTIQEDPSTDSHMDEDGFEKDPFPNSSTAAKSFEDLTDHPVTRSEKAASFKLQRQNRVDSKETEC
FAS TE block: FAS thioesterase domain inhibitors, primary screen, biochemical, fluorescence intensity, uHTS; recombinant FAS-TE, OMFH fluorogenic substrate, fluorescence endpoint; inhibition, % at 15 µM; Fatty acid synthase (Homo sapiens), P49327; AID 602261, 2012; hit rate 0.67% among 360,000;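 active = compounds whose normalised, plate-corrected inhibition of enzyme fluorescence in the single-dose primary screen is 50% or more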
NR3A LBD binder: binders of NR3A ligand-binding domain, primary screen, biophysical, differential scanning fluorimetry, uHTS | Glutamate receptor ionotropic, NMDA 3A (GRIN3A) ligand-binding domain | hit rate 2.5% among 340,000 | NR3A LBD differential scanning fluorimetry, Tm shift; 0% = protein alone, 100% = glycine-bound protein | Tm shift relative to glycine control, % at 25 µM | AID 1259313, 2017;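 active = melting temperature shift of at least 10% of the positive control shift, at one fixed dose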
ADAM10 inh: human ADAM10 inhibitors, primary screen, biochemical, QFRET, HTS | recombinant ADAM10, EDANS/DABCYL FRET peptide cleavage, 3 h | Disintegrin and metalloproteinase domain-containing protein 10 (Homo sapiens), O14672 | inhibition, % at 7 µM | hit rate 0.62% among 370,000;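 active = inhibition above a per-campaign cutoff equal to the mean of compounds falling between control-based bounds plus 3 SD, cut at about 20% in these data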
FAS-TE conf: FAS thioesterase domain inhibitors, confirmation, biochemical, fluorescence intensity, single concentration. recombinant FAS-TE, OMFH fluorogenic substrate. hit rate 45% among 2,300. shares compounds with FAS TE block. AID 624325, 2012. inhibition, % at 15 µM;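 active = compounds inhibiting the enzyme by at least 50% at 15 µM in any one of the replicates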
Large screens that a line does not name were inactive (follow-up assays come after a bar, where shown). Sampled rows, rich in hits. Any-hit rate of the full collection: about 4%.

CC1CCc2nc(NC(=O)CN3CCN(c4ccc(F)cc4)CC3)sc2C1 (configuration not stated)	FAS TE block 85 | FAS-TE conf 79
N#Cc1ccc(CSc2nnc(-c3ccccn3)n2-c2ccccc2)cc1	none
O=C1c2ccc(Cl)cc2S(=O)(=O)c2cccc(C(=O)N3CCN(c4ccc(Cl)cn4)CC3)c21	FAS TE block 59 | FAS-TE conf inactive
COc1ccc(OC)c(S(=O)(=O)Nc2ccc(C(N)=O)cc2)c1	none
O=C(NC[C@H]1CCCO1)c1cccc2c1C(=O)c1ccc(-c3ccc(F)cc3OCc3ccccc3)cc1S2(=O)=O	none
CC1=NNC(=O)C1CC(=O)N/N=C/c1sccc1C (configuration not stated)	none
Cc1cc(C)c(C)c(S(=O)(=O)ON2C(=O)c3ccccc3C2=O)c1C	FAS TE block 90 | FAS-TE conf 95
Cc1c(C)c2ccc(OCC(=O)N3CCN(c4ccccc4)CC3)cc2oc1=O	FAS TE block 56 (no result: ADAM17 inh, ADAM10 inh) | FAS-TE conf 64
CCOC(=O)c1nnn(-c2nonc2N)c1CN1CCCCCC1	none
Cc1nc2scc(-c3ccccc3)c2c(=O)o1	FAS TE block 51 | FAS-TE conf 73
CC(=O)c1cccc(NC(=O)Nc2ccccc2)c1	none
CCCN1CCC(=O)N([C@H](CO)Cc2ccccc2)CC1	none
COc1nc(Cl)cn(-c2ccc(C)cc2)c1=O	none
O=S(=O)(c1ccccc1F)N1CCN(c2nc3ccccc3s2)CC1	none
S=C(NCc1ccco1)Nc1cccc(Cl)c1	none
COc1ccc(-c2csc3nc(-c4ccc(C)cc4)oc(=O)c23)cc1OC	none
O=C(OCc1cccc(Cl)c1)c1cc([N+](=O)[O-])ccc1N1CCOCC1	FAS TE block 59 | FAS-TE conf inactive
O=[N+]([O-])c1ccc(S(=O)(=O)NN=Cc2ccc(Cl)c(Cl)c2)cc1	FAS TE block 81, NR3A LBD binder 12 | FAS-TE conf 89
COc1cc(OC)c(NC(=O)CN(C)S(=O)(=O)c2ccc3[nH]c(=O)oc3c2)cc1Cl	none
CC(NC(=O)c1ccc2c(c1)OCO2)c1ccccc1 (configuration not stated)	none
CCOc1cc(/C=N\Nc2nc(Nc3ccccc3)nc(N3CCOCC3)n2)ccc1OC(=O)c1ccco1	FAS TE block 72 | FAS-TE conf inactive
CCOC(=O)CC(NC(=O)c1cc2ccccc2oc1=O)c1cccc([N+](=O)[O-])c1 (configuration not stated)	FAS TE block 50 | FAS-TE conf 55
Cc1sc(NC(=O)Cc2ccc3c(c2)OCO3)nc1-c1ccc2c(c1)CCN2C(=O)c1ccccc1F	FAS TE block 81 | FAS-TE conf inactive
COc1cccc(NC(=O)CN2C(=O)CSc3ccc(S(=O)(=O)N4CCCCC4)cc32)c1	FAS TE block 53 | FAS-TE conf 66
O=C(Nc1nc(-c2cccnc2)cs1)c1cccc([N+](=O)[O-])c1	none
Cc1onc(-c2c(Cl)cccc2Cl)c1C(=O)NC1C(=O)N2C1SC(C)(C)C2C(=O)O (configuration not stated)	none
Cc1nc2ccc([N+](=O)[O-])cc2c(=O)n1Cc1ccc(Cl)cc1	FAS TE block 83 | FAS-TE conf 85
NC(=S)NNC(=S)Nc1ccccc1	none
Cc1nc(N2CCN(S(=O)(=O)c3ccccc3C#N)CC2)c2c(-c3ccccc3)csc2n1	FAS TE block 83 | FAS-TE conf inactive
O=C(COc1ncnc2cc([N+](=O)[O-])ccc12)N(CCc1ccccc1)Cc1ccccc1	FAS TE block 62 | FAS-TE conf 52
O=C(CN(C(=O)c1ccc(Cl)cc1)C1CCCCC1)Nc1ccc(Cl)c([N+](=O)[O-])c1	FAS TE block 76 | FAS-TE conf inactive
Cc1cnc(CN(C)C(=O)C2CCC(=O)N(CCc3ccccc3)C2)[nH]1 (configuration not stated)	none
COc1c(Cl)cc(Cl)cc1C(=O)Nc1ccc(C(=O)O)cc1	none
Cc1nn(-c2ccccc2)c(N2CCCC2)c1/C=N/Nc1ccc(S(=O)(=O)Nc2ccccc2)cc1[N+](=O)[O-]	FAS TE block 53 | FAS-TE conf inactive
O=C(OCc1cccc(C(F)(F)F)c1)c1cc([N+](=O)[O-])ccc1N1CCOCC1	FAS TE block 58 | FAS-TE conf 46
C/C(=N\Nc1ccc(Cl)c(C(=O)O)c1)c1ccc2c(c1)OCO2	none
CCO[C@@H]1OC(C(=O)N2CCCCCCC2)=C[C@H](c2ccc(C(F)(F)F)cc2)[C@H]1CCCO	none
CC(C)(C)OC(=O)NC1CC2CCCC(C1)N2Cc1ccccc1 (configuration not stated)	none
C#CCNC(=O)C1=C[C@H](C)[C@@H](CCCO)[C@H](OCC)O1	none
CC(C)(C)N1C(=O)[C@H]2[C@@H](c3ccc(Br)cc3)N3C(=O)N(c4ccccc4)C(=O)[C@@]3(Cc3ccccc3)[C@H]2C1=O	FAS TE block 87 | FAS-TE conf inactive
N#Cc1c(N)nc2c3c(sc(=N)c2c1N)NC(=O)CC3c1ccccc1 (configuration not stated)	none
O=C(NCCN1C(=O)S/C(=C\c2ccc(Cl)c([N+](=O)[O-])c2)C1=O)C1=COCCO1	FAS TE block 52 | FAS-TE conf inactive
CCn1c(=N)c(S(=O)(=O)c2ccccc2)cc2c(=O)n3ccccc3nc21	FAS TE block 55 | FAS-TE conf inactive
COc1ccc(COC(=O)c2cc([N+](=O)[O-])ccc2N2CCOCC2)cc1F	FAS TE block 54 | FAS-TE conf inactive
CCN1C(=O)[C@H]2[C@@H](c3ccc(C)cc3)N3C(=O)N(c4cccc(Br)c4)C(=O)[C@@]3(Cc3ccccc3)[C@H]2C1=O	FAS TE block 67 | FAS-TE conf inactive
O=C1CSc2ccc(C(=O)Nc3cccc(S(=O)(=O)Nc4ccc(Br)cc4)c3)cc2N1	ADAM17 inh 17, FAS TE block 50, NR3A LBD binder 28, ADAM10 inh 48 | FAS-TE conf inactive
CCC(C)(C)C1CCC(=NNS(=O)(=O)c2ccc(C)c([N+](=O)[O-])c2)CC1 (configuration not stated)	FAS TE block 73 | FAS-TE conf 58
N#Cc1cc(-c2ccccc2)nc(Oc2ccccc2)n1	FAS TE block 69 | FAS-TE conf 45
C/C(=N/Nc1ccc(C(=O)O)cc1)c1ccc2c(c1)Nc1ccccc1S2	FAS TE block 52 | FAS-TE conf 62
O=C(CN1C(=O)CSc2cc(S(=O)(=O)N3CCCCCC3)ccc21)NCCc1ccccc1	FAS TE block 50 | FAS-TE conf inactive

Bioassay records as filed in PubChem.
